In the supplement of paper PMC12350171:
Where a name gives a salt, the structure may show the parent alone.

Assays:
Settings in all cases: 20 µM
[1] = tested on: Salmonella enterica typhimurium; test: growth AUC normalised to DMSO control (fraction of control); higher = less growth inhibition, active = hit call of the paper
In short: (§1)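 Three biological replicates were carried out, with OD578 read hourly for 24 h. Before inoculation at a starting OD578 of 0.01, pathogens were passaged anaerobically twice; plates were pre-reduced mGAM containing 20 μM compound and 1% DMSO, sealed with breathable membranes, and the Haemophilus parainfluenzae medium carried added hemin and NAD. Area under each growth curve was calculated by the trapezoidal rule up to the exponential-to-stationary transition and normalised to DMSO controls on the same plate.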

Shigella flexneri = test: as above
In short: as §1

Vibrio cholerae = test: as above
In short: as §1

[2] = tested on: Yersinia pseudotuberculosis; test: as above
In short: as §1

P. vulgatus RND KO = test: growth AUC normalised to DMSO control (median) (fraction of control); higher = less growth inhibition, active = hit call of the paper
In short: (§2)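 Strains were passaged twice overnight without oxygen, then grown in mGAM in 96-well plates with each approved-drug library compound at 20 μM and 1% DMSO, starting at OD578 0.01. OD578 was read hourly for 24 h inside an anaerobic incubator. Curves were truncated at entry into stationary phase, and the trapezoidal-rule area under the curve was normalised to same-plate vehicle wells. The value is the median across three biological replicates.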

P. vulgatus WT = test: as above
In short: as §2

[3] = tested on: S. enterica typhimurium WT; test: as above
In short: as §2

[4] = tested on: S. enterica typhimurium tolC KO; test: as above
In short: as §2

Measured: growth AUC normalised to DMSO control
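Throughout, for growth AUC normalised to DMSO control (median): active when median AUC fell below 0.1.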

NC1CCN(c2nc3c(cc2F)c(=O)c(C(=O)O)cn3-c2ccc(F)cc2F)C1 (configuration not stated) [Tosufloxacin hydrochloride]
active: [1] 0.00626 | Shigella flexneri 0.0173 | Vibrio cholerae 0.0443 | [2] 0.0355 | P. vulgatus RND KO 0.0157 | P. vulgatus WT 0.012 | [3] 0.00524 | [4] 0.00501

COc1cc2nc(N3CCN(C(=O)C4CCCO4)CC3)nc(N)c2cc1OC (configuration not stated) [Terazosin hydrochloride]
inactive: [1] 0.998 | Shigella flexneri 0.96 | Vibrio cholerae 0.989 | [2] 0.989 | P. vulgatus RND KO 1.03 | P. vulgatus WT 1.04 | [3] 1 | [4] 1.01

CCCCC[C@H](O)/C=C/[C@H]1[C@H](O)CC(=O)[C@@H]1CCCCCCC(=O)O [Alprostadil]
inactive: [1] 0.992 | Shigella flexneri 0.989 | Vibrio cholerae 0.99 | [2] 0.999 | P. vulgatus RND KO 0.994 | P. vulgatus WT 1.01 | [3] 1 | [4] 1.01

O=C1CCc2ccc(OCCCCN3CCN(c4cccc(Cl)c4Cl)CC3)cc2N1 [Aripiprazole]
inactive: [1] 1.02 | Shigella flexneri 1.03 | Vibrio cholerae 1.02 | [2] 1.01 | P. vulgatus RND KO 0.889 | P. vulgatus WT 0.891 | [3] 1.01 | [4] 0.92

COc1ccc2[nH]cc(CCNC(C)=O)c2c1 [Melatonin]
inactive: [1] 0.987 | Shigella flexneri 0.972 | Vibrio cholerae 0.997 | [2] 0.992 | P. vulgatus RND KO 0.988 | P. vulgatus WT 1 | [3] 0.996 | [4] 0.996

CC(=O)[C@@]1(O)CC[C@H]2[C@@H]3C[C@H](C)C4=CC(=O)C=C[C@]4(C)[C@@]3(F)[C@@H](O)C[C@@]21C [Fluorometholone]
inactive: [1] 1.01 | Shigella flexneri 1.03 | Vibrio cholerae 1.05 | [2] 1 | P. vulgatus RND KO 1 | P. vulgatus WT 1.01 | [3] 1 | [4] 0.987

NC(=O)c1cnccn1 [Pyrazinamide]
inactive: [1] 0.99 | Shigella flexneri 0.92 | Vibrio cholerae 0.993 | [2] 0.99 | P. vulgatus RND KO 0.992 | P. vulgatus WT 0.993 | [3] 0.999 | [4] 0.999

N/C(=N\C(=O)c1nc(Cl)c(N)nc1N)NCc1ccccc1 [Benzamil hydrochloride]
inactive: [1] 0.972 | Shigella flexneri 0.986 | Vibrio cholerae 0.99 | [2] 0.998 | P. vulgatus RND KO 0.996 | P. vulgatus WT 0.991 | [3] 0.998 | [4] 0.984

Cc1nc2n(c(=O)c1CCN1CCC(c3noc4cc(F)ccc34)CC1)CCCC2 [Risperidone]
inactive: [1] 1 | Shigella flexneri 0.997 | Vibrio cholerae 0.995 | [2] 1 | P. vulgatus RND KO 1.03 | P. vulgatus WT 1.03 | [3] 0.997 | [4] 0.993

CC(=O)N[C@@H](CC(C)C)C(=O)O [N-Acetyl-L-leucine]
inactive: [1] 1.04 | Shigella flexneri 1.01 | Vibrio cholerae 1.03 | [2] 1 | P. vulgatus RND KO 0.99 | P. vulgatus WT 0.997 | [3] 0.999 | [4] 0.996

CC(C)(Oc1ccc(Cl)cc1)C(=O)O [Clofibric acid]
inactive: [1] 0.995 | Shigella flexneri 1 | Vibrio cholerae 0.986 | [2] 0.996 | P. vulgatus RND KO 0.998 | P. vulgatus WT 1.01 | [3] 0.996 | [4] 1

Cc1cc(CC(=O)O)n(C)c1C(=O)c1ccc(Cl)cc1 [Zomepirac sodium salt]
inactive: [1] 0.997 | Shigella flexneri 1 | Vibrio cholerae 0.995 | [2] 1 | P. vulgatus RND KO 0.992 | P. vulgatus WT 1.01 | [3] 0.991 | [4] 1.02

CNCCCN1c2ccccc2CCc2ccccc21 [Desipramine hydrochloride]
inactive: [1] 0.974 | Shigella flexneri 0.946 | Vibrio cholerae 0.957 | [2] 0.986 | P. vulgatus RND KO 0.947 | P. vulgatus WT 0.976 | [3] 0.964 | [4] 0.925

CCCCCCCCCCCCCCCC[N+](C)(C)CCN(Cc1ccc(OC)cc1)c1ncccn1 [Thonzonium bromide]
inactive: [1] 0.999 | Shigella flexneri 0.979 | Vibrio cholerae 0.944 | [2] 1.01 | P. vulgatus RND KO 0.878 | P. vulgatus WT 0.883 | [3] 1 | [4] 1

COC(=O)C1=C(C)NC(C)=C(C(=O)OCCN(C)Cc2ccccc2)C1c1cccc([N+](=O)[O-])c1 (configuration not stated) [Nicardipine hydrochloride]
inactive: [1] 1 | Shigella flexneri 1.01 | Vibrio cholerae 0.966 | [2] 1 | P. vulgatus RND KO 1.02 | P. vulgatus WT 0.977 | [3] 1.01 | [4] 0.901

CN(C)CCOC(c1ccccc1)c1ccccc1.Cn1c(=O)c2[nH]c(Cl)nc2n(C)c1=O [Dimenhydrinate]
inactive: [1] 0.975 | Shigella flexneri 0.984 | Vibrio cholerae 0.933 | [2] 0.982 | P. vulgatus RND KO 1.01 | P. vulgatus WT 1 | [3] 0.988 | [4] 0.983

OC(c1cc(C(F)(F)F)nc2c(C(F)(F)F)cccc12)C1CCCCN1 (configuration not stated) [Mefloquine hydrochloride]
inactive: [1] 0.997 | Shigella flexneri 0.975 | Vibrio cholerae 1 | [2] 0.99 | P. vulgatus RND KO 0.719 | P. vulgatus WT 0.777 | [3] 0.998 | [4] 0.948

CC1CS(=O)(=O)CCN1/N=C/c1ccc([N+](=O)[O-])o1 (configuration not stated) [Nifurtimox]
inactive: [1] 0.981 | Shigella flexneri 0.947 | [2] 0.99 | [3] 0.995 | [4] 0.962
active: Vibrio cholerae 0.00876 | P. vulgatus RND KO 0.0205 | P. vulgatus WT 0.00686

Cc1ccc(NC(=O)c2ccc(CN3CCN(C)CC3)cc2)cc1Nc1nccc(-c2cccnc2)n1 [Imatinib]
inactive: [1] 1.03 | Shigella flexneri 1.06 | Vibrio cholerae 1.12 | [2] 0.991 | P. vulgatus RND KO 1.12 | P. vulgatus WT 1.09 | [3] 1.03 | [4] 0.259

O=C(c1ccc(OCCN2CCCCC2)cc1)c1c(-c2ccc(O)cc2)sc2cc(O)ccc12 [Raloxifene hydrochloride]
inactive: [1] 1.01 | Shigella flexneri 0.992 | Vibrio cholerae 0.988 | [2] 0.981 | P. vulgatus RND KO 1.06 | P. vulgatus WT 1.01 | [3] 1.02 | [4] 1.01

O=c1n(CCCN2CCN(c3cccc(Cl)c3)CC2)nc2ccccn12 [Trazodone hydrochloride]
inactive: [1] 0.992 | Shigella flexneri 0.991 | Vibrio cholerae 0.957 | [2] 0.984 | P. vulgatus RND KO 0.993 | P. vulgatus WT 1.01 | [3] 1 | [4] 0.964

CCCc1nc2c(C)cc(-c3nc4ccccc4n3C)cc2n1Cc1ccc(-c2ccccc2C(=O)O)cc1 [Telmisartan]
inactive: [1] 1 | Shigella flexneri 1.02 | Vibrio cholerae 1.02 | [2] 1.01 | P. vulgatus RND KO 0.852 | P. vulgatus WT 0.897 | [3] 0.996 | [4] 0.995

CN1CCN(CCCN2c3ccccc3Sc3ccc(Cl)cc32)CC1 [Prochlorperazine dimaleate]
inactive: [1] 1.01 | Shigella flexneri 1.02 | Vibrio cholerae 0.947 | [2] 1 | P. vulgatus RND KO 1.01 | P. vulgatus WT 0.981 | [3] 0.996 | [4] 0.892

COc1ccc(CC(C)NCC(O)c2ccc(O)c(NC=O)c2)cc1 (configuration not stated) [Formoterol fumarate]
inactive: [1] 1.01 | Shigella flexneri 1.07 | Vibrio cholerae 0.995 | [2] 1.05 | P. vulgatus RND KO 1.01 | P. vulgatus WT 1.02 | [3] 1.01 | [4] 0.998

CN(C)/N=N/c1[nH]cnc1C(N)=O [Dacarbazine]
inactive: [1] 0.989 | Shigella flexneri 0.976 | Vibrio cholerae 0.994 | [2] 1 | P. vulgatus RND KO 1.04 | P. vulgatus WT 1.03 | [3] 0.997 | [4] 1

C[C@H]1C[C@@H]2[C@H]([C@@H](O)C[C@@]3(C)[C@H]2CC[C@]3(O)C(=O)CO)[C@@]2(C)C=CC(=O)C=C12 [Methylprednisolone, 6-alpha]
inactive: [1] 0.997 | Shigella flexneri 0.998 | Vibrio cholerae 0.997 | [2] 0.993 | P. vulgatus RND KO 0.96 | P. vulgatus WT 0.982 | [3] 1 | [4] 1

Clc1ccc(C(Cn2ccnc2)OCc2csc3c(Cl)cccc23)c(Cl)c1 (configuration not stated) [Sertaconazole nitrate]
inactive: [1] 1.02 | Shigella flexneri 1.06 | Vibrio cholerae 1.05 | [2] 0.913 | P. vulgatus RND KO 1 | P. vulgatus WT 1.01 | [3] 1.01 | [4] 0.935

CN[C@H](CC(C)C)C(=O)N[C@H]1C(=O)N[C@@H](CC(N)=O)C(=O)N[C@H]2C(=O)N[C@H]3C(=O)N[C@H](C(=O)N[C@H](C(=O)O)c4cc(O)cc(O)c4-c4cc3ccc4O)[C@H](O)c3ccc(c(Cl)c3)Oc3cc2cc(c3O[C@@H]2O[C@H](CO)[C@@H](O)[C@H](O)[C@H]2O[C@H]2C[C@](C)(N)[C@H](O)[C@H](C)O2)Oc2ccc(cc2Cl)[C@H]1O [Vancomycin hydrochloride]
inactive: [1] 0.986 | Shigella flexneri 0.984 | Vibrio cholerae 1.01 | [2] 0.981 | [3] 0.996 | [4] 0.996
active: P. vulgatus RND KO 0.014 | P. vulgatus WT 0.0118

CC(=O)CCCCn1c(=O)c2c(ncn2C)n(C)c1=O [Pentoxifylline]
inactive: [1] 1 | Shigella flexneri 0.979 | Vibrio cholerae 0.967 | [2] 0.989 | P. vulgatus RND KO 0.983 | P. vulgatus WT 0.99 | [3] 1 | [4] 0.987

CC(C)N1CCN(c2ccc(OCC3COC(Cn4cncn4)(c4ccc(Cl)cc4Cl)O3)cc2)CC1 (configuration not stated) [Terconazole]
inactive: [1] 0.962 | Shigella flexneri 0.982 | Vibrio cholerae 1 | [2] 0.989 | P. vulgatus RND KO 1.06 | P. vulgatus WT 1.04 | [3] 1.01 | [4] 0.97

CN(CCCCCCCCCCN(C)C(=O)Oc1cccc([N+](C)(C)C)c1)C(=O)Oc1cccc([N+](C)(C)C)c1 [Demecarium bromide]
inactive: [1] 0.99 | Shigella flexneri 1 | Vibrio cholerae 0.984 | [2] 1.01 | P. vulgatus RND KO 0.944 | P. vulgatus WT 0.88 | [3] 0.991 | [4] 0.922

N=C(N=C(N)N)N1CCOCC1 [Moroxidine hydrochloride]
inactive: [1] 0.999 | Shigella flexneri 1 | Vibrio cholerae 0.991 | [2] 0.965 | P. vulgatus RND KO 1.01 | P. vulgatus WT 1.04 | [3] 1.01 | [4] 0.992

Cc1c(N(C)C)c(=O)n(-c2ccccc2)n1C [Amidopyrine]
inactive: [1] 1.01 | Shigella flexneri 1.03 | Vibrio cholerae 1.05 | [2] 1.01 | P. vulgatus RND KO 1 | P. vulgatus WT 1.02 | [3] 1.01 | [4] 0.999

O=C1Nc2ccc(Cl)cc2[C@@](C#CC2CC2)(C(F)(F)F)O1 [Efavirenz]
inactive: [1] 0.997 | Shigella flexneri 1.01 | Vibrio cholerae 0.999 | [2] 0.999 | P. vulgatus RND KO 0.715 | P. vulgatus WT 0.752 | [3] 1 | [4] 0.261
